According to PubChem BioAssay (NCATS):
Calls of active or inactive are those of the source. Rule as the data show it: active = potency below about 10 µM; inactive = the rest.

target: Lysosomal acid glucosylceramidase (Homo sapiens) (UniProt P04062); experiment: Glucocerebrosidase-p2 (AID 348); details: purified GBA, blue fluorogenic substrate, 40 min
Summary of the method: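 Normal human glucocerebrosidase (0.2 nM) with blue fluorogenic substrate (80 uM final) in citrate/phosphate pH 5.9 with 10mM sodium taurocholate, 0.01% tween-20; 40 min RT, NaOH/glycine stop; fluorescence Ex 365/Em 440; AC50 from a titration from 0.6 nM upwards.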
Potency is read from the fitted curve at half-maximal effect.

Sequence of Lysosomal acid glucosylceramidase (Homo sapiens) (P04062 whole entry, looked up): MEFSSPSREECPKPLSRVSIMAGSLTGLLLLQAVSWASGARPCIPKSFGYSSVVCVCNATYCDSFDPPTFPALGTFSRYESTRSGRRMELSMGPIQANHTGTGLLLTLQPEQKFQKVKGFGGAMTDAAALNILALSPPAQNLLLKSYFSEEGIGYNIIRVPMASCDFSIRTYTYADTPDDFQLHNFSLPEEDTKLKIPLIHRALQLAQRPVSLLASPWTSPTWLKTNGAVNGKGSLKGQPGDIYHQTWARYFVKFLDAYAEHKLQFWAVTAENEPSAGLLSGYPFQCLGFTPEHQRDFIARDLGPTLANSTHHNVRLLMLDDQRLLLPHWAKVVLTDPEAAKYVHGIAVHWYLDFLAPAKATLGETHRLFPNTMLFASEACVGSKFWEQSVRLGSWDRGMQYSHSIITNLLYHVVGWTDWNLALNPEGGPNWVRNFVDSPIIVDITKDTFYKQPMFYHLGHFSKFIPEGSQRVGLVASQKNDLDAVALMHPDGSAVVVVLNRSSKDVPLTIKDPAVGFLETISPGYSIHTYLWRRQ

Row | Compound | Potency
1 | FC(F)(F)c1ccccc1-c1ccc2ncnc(N3CCOCC3)c2c1 | > 11.4 µM (inactive)
2 | COCCn1c(=O)c(C)nc2cnc(Nc3ccccc3)nc21 | > 11.4 µM (inactive)
3 | COc1cccc(Cn2c(=O)cnc3cnc(N4CCN(C)CC4)nc32)c1 | > 11.4 µM (inactive)
4 | CN1CCN(c2ccnc(-c3ccc(N(C)C)cc3)n2)CC1 | > 11.4 µM (inactive)
5 | COc1ncc2nc(-c3cccs3)c(=O)n(C)c2n1 | > 11.4 µM (inactive)
6 | CN1CCCC[C@@H]1CCN1c2ccccc2Sc2ccc(S(C)=O)cc21 (stereo not given in full) | > 11.4 µM (inactive)
7 | N#Cc1cccc(-c2ccc3ncnc(NCc4ccccc4)c3c2)c1 | > 11.4 µM (inactive)
8 | CN(C)C(=O)c1ccc(-c2nc(N(C)C)c3ccccc3n2)cc1 | > 11.4 µM (inactive)
9 | COc1ccccc1-c1nccc(NCc2ccccc2)n1 | > 11.4 µM (inactive)
10 | CC(C)(S)[C@H](N)C(=O)O | > 11.4 µM (inactive)
11 | CN1CCN(c2ncc3ncc(=O)n(-c4ccccc4)c3n2)CC1 | > 11.4 µM (inactive)
12 | Cc1cnc(CNc2ncnc3ccc(-c4ccccc4C(F)(F)F)cc23)cn1 | > 11.4 µM (inactive)
13 | COc1ccccc1CNc1ncnc2ccc(-c3cccc(C#N)c3)cc12 | > 11.4 µM (inactive)
14 | FC(F)(F)c1ccccc1-c1ccc2ncnc(NCc3cccs3)c2c1 | > 11.4 µM (inactive)
15 | COc1ccccc1CNc1cc(-c2cccc(C#N)c2)ncn1 | > 11.4 µM (inactive)
